# Source: PubChem BioAssay (several laboratories)
# An excerpt weighted towards active compounds, which were near 1.1% of everything screened.
# Y pestis TopoI – Y. pestis Topo-I inhibition via cleavage products; Y. pestis Topo-I cleavage product accumulation, plate reader; activity, % at 10 µM; actives 0.064% (n = 360,000); in the data active = activity above about 50%, passing the limit was not always enough
# Vc quorum ag – quorum light induction in luxS cqsA deficient V. cholerae. V. cholerae BH1578 lux reporter, luminescence, 6 h. activation, % at 18.7 µM. actives 0.16% (n = 350,000); in the data active = activation mostly above about 9.7%, no sharp cut-off
# CCHF vOTU inh-1 – blocks the CCHF virus ovarian tumor domain protease; CCHFV vOTU protease, Pep-AMC fluorescence; inhibition, % at 11.5 µM; actives 0.55% (n = 370,000); AID 651958
# PrPC surface inh – cell surface PrPC inhibition, primary TR-FRET screen; actives 0.43% (n = 370,000); P04156; AID 720596; inhibition, % at 13.8 µM; TR-FRET read-out; in the data active = inhibition above about 24%
# CCHF vOTU inh-2 – confirmation of CCHF virus vOTU protease inhibitors; Recombinant CCHFV vOTU, Pep-AMC fluorescence; AID 686976; inhibition, % at 11.5 µM; actives 17% (n = 1,900); shares compounds with CCHF vOTU inh-1
# Hits are given with their value; – = inactive; · = no result given. Cut-off read from the data, not from the text of the source, unless noted: active = inhibition above about 30%; inactive = the rest.
SMILES,Y pestis TopoI,Vc quorum ag,CCHF vOTU inh-1,PrPC surface inh,CCHF vOTU inh-2
Cc1cc(F)cc(-c2cc(C(=O)NCc3ccccc3)[nH]n2)c1,–,–,–,–,·
O=C(Nc1nccs1)C(F)(F)C(F)(F)C(F)(F)C(=O)Nc1nccs1,–,–,112.8,–,–
Cc1cccc(NC2=C(NC(=O)c3ccccc3)C(=O)c3ccccc3C2=O)c1,–,–,68,–,37
C=CC[C@H](CC(=O)N(CCO)Cc1ccccc1)C(=O)N[C@@H](COC(=O)[C@@H](CC=C)CC(=O)OC(C)(C)C)Cc1c[nH]c2ccccc12,–,–,33,–,–
CC1CCCC(NC(=O)COC(=O)COc2cccc(F)c2)C1C (stereo not drawn),–,–,41,–,–
CCCCNC(=S)NNC(=O)c1cc(-c2cccnc2)nc2ccccc12,–,–,34.6,–,–
O=C(N/N=C/c1ccc([N+](=O)[O-])o1)C1CC1,–,–,32.4,–,–
O=C(NC(=S)Nc1ccccc1N1CCCC1)c1ccccc1[N+](=O)[O-],–,–,–,–,·
c1ccc2[nH]c(CNc3nc(N4CCOCC4)nc4c3ncn4-c3ccsc3)nc2c1,·,·,·,–,·
CN(C)c1ccc(C=c2c3ccccc3n3c2c2c([n+]3C)CCCC2)cc1,–,·,35,–,–
COc1cccc(/C=N/Nc2ccnc(=O)[nH]2)c1O,–,–,31,–,–
CCCCc1c(-c2ccccc2OC)ncn1Cc1ccc(F)cc1F,·,·,33,–,–
Cc1cccc(C)c1NC(=O)C(c1ccc(-c2ccccc2)cc1)n1c(=O)c(-c2ccco2)nc2ccccc21 (stereo not drawn),·,·,32.9,–,–
CC(c1ccc(O)cc1)c1cn(C)c2ccccc12 (stereo not drawn),·,·,–,–,·
Oc1ccc(NCc2cccc(OCc3ccccc3)c2)cc1,–,–,73,–,–
COc1ccc(C(C[N+](=O)[O-])c2c(C)[nH]n(-c3ccccc3)c2=O)cc1 (stereo not drawn),–,–,100,–,31
C=CC[C@@H](CC(=O)N(CCO)Cc1ccccc1)C(=O)N[C@H](COC(=O)[C@@H](CC=C)CC(=O)OC(C)(C)C)Cc1ccccc1,–,–,37,–,–
C=CC[C@H](CC(=O)N(CCO)Cc1ccccc1)C(=O)N[C@H](COC(=O)[C@@H](CC=C)Cc1ccc(F)cc1)Cc1c[nH]c2ccccc12,–,–,31,–,–
O=C(CSc1nccc2ccccc12)N1CCN(c2ccccn2)CC1,–,–,65,–,–
COc1ccc(NC(=O)c2ccc(OCC3CCCO3)cc2)cc1OC (stereo not drawn),–,–,38,–,–
CCC(C)(C)c1ccc(OCCCC[n+]2cccc(C)c2)c(C(C)(C)CC)c1,–,–,40,–,–
O=[N+]([O-])c1ccc2nc(-c3ccncc3)[nH]c2c1,–,–,–,–,·
COc1ccccc1CNC(=O)COC(=O)C1CCN(c2ccc(C(F)(F)F)cn2)CC1,–,–,44,–,–
O=C(c1cc(Br)ccc1Cl)N1CCC2(CC1)OCCO2,–,–,–,–,·
O=C(CSc1ccc(-c2ccccn2)nn1)c1ccc([N+](=O)[O-])cc1,–,–,–,–,·
SMILES,Y pestis TopoI,Vc quorum ag,CCHF vOTU inh-1,PrPC surface inh,CCHF vOTU inh-2
CC1CCCC(C(=O)O)N1C(=O)CCS (stereo not drawn),–,–,–,–,·
COC(=O)[C@@]12C[C@@H](CC(=O)NCc3cccc(C(F)(F)F)c3)C(=O)N(Cc3ccccc3)C1=CCC(C)(C)C2,·,·,–,–,·
O=C1CC(NCc2ccncc2)C(=O)N1c1ccccc1 (stereo not drawn),–,–,35,–,–
COc1ccc(C)cc1-n1cnc2sc(C)c(C)c2c1=O,–,–,30,–,–
COc1cc(/C=C2/NC(=O)N(Cc3ccccc3F)C2=O)cc(OC)c1O,–,–,40,–,–
COc1ccc2c(c1)Cc1sc(NC(=O)c3cccnc3)nc1-2,–,–,–,–,·
CCOc1ccc(CCNC(=O)c2ccc(Cl)c(S(=O)(=O)N3CCOCC3)c2)cc1OCC,–,–,42,–,–
O=C1OC[C@H]2CCCN2C(=O)[C@@H](CC(=O)N(CCO)Cc2ccccc2)C/C=C\CC[C@@H]1Cc1ccc(F)cc1,–,–,–,–,·
CCOc1ccc(CCN2C(=O)C(=O)N([C@@H](CC(C)C)CN3CCC[C@H]3CN3C(=O)C(=O)NC[C@@H]3CC(C)C)C[C@@H]2Cc2ccc(O)cc2)cc1,·,·,–,–,·
NNC(=O)Cn1nc(-c2ccccc2)c2ccccc2c1=O,–,–,–,–,·
CCN(CC)c1ccc(/C=C/c2cccc[n+]2C)c(OC)c1,–,–,–,–,·
O=C1CC(N2CCN(c3ccccn3)CC2)C(=O)N1c1ccc(F)cc1 (stereo not drawn),–,–,–,–,·
O=C(CCn1c(=S)oc2ccccc21)NC1CCCCCCC1,–,–,32,–,–
CCn1c(C)cc(/C=C2/NC(=O)N(CC(=O)Nc3cccc(C)c3)C2=O)c1C,–,–,31,–,–
CC(=O)Nc1ccc(S(=O)(=O)Nc2ccc(Nc3ccccc3)cc2)cc1,–,–,–,–,·
O=C1NCN(c2ccccc2)C12CCN(C(c1ccccc1)c1nnnn1-c1ccc3c(c1)OCCO3)CC2 (stereo not drawn),·,·,–,–,·
CCN(C(=O)CSc1nncn1-c1ccccc1)c1c(N)n(Cc2ccccc2)c(=O)[nH]c1=O,–,–,–,–,·
OC(c1ccc(Cl)c(F)c1)c1ncc(-c2ccccc2C(F)(F)F)[nH]1 (stereo not drawn),–,–,–,–,·
O=C(O)c1cc(N2N=C(C(F)(F)F)/C(=C/C=C/c3ccco3)C2=O)ccc1Cl,–,–,63,–,44
COc1cc(/C=N/NC(=O)C(Cc2c[nH]c3ccccc23)NC(=O)OCc2ccccc2)cc([N+](=O)[O-])c1O (stereo not drawn),–,–,35,–,–
CCN(CC)c1ccc(N=Cc2ccc(N(CC)CC)cc2O)cc1,–,–,–,–,·
CCCc1nc2c(=O)n(C)c(=O)nc-2n(C)n1,–,–,113,–,94
COc1ccc(NC(=O)c2ccc(OCC3CCCO3)cc2)cc1Cl (stereo not drawn),–,–,–,–,·
O=S(=O)(CCNCc1ccco1)NCc1ccccc1,–,–,–,–,·
CCCCNC(=O)CN(c1cccc(F)c1)S(C)(=O)=O,–,–,–,–,·
SMILES,Y pestis TopoI,Vc quorum ag,CCHF vOTU inh-1,PrPC surface inh,CCHF vOTU inh-2
Cc1[nH][nH]c(=O)c1C(c1c(C)[nH][nH]c1=O)c1cn(Cc2cccc3ccccc23)c2ccccc12,–,–,48,–,–
CCc1noc(C)c1C(=O)N(C)CC(=O)Nc1ccccc1C(F)(F)F,–,–,36,–,–
Cc1cc(F)cc(-c2cc(C(=O)NCc3cccc(Cl)c3)[nH]n2)c1,–,–,34,–,–
O=C(c1ccco1)[C@@H]1[C@@H]2C(=O)N(c3ccc(F)cc3)C(=O)[C@@H]2C2c3ccccc3C=CN21 (stereo partly drawn),·,·,86,–,40
COc1ccc(NC(=O)COC(=O)c2cc(SC)ccc2Cl)c(OC)c1,–,–,30,–,–
Cc1ccc(OCC(=O)NNC(=O)c2cc(S(=O)(=O)N(C)C)ccc2N2CCCC2)cc1,–,–,33,–,–
